Values joined by “and” are separate entries in the source; they are usually repeats but may differ in a detail not shown here. Equal entries are not always repeated. Screen size: about 5,500 compounds; about 2,000 (36%) were called active. Another 18% or so got no clear call; they are omitted. No stated cut-off is given here; in the data, active means normalized growth mostly below about 0.91 (no sharp cut-off); inconclusive means no clear call, values can overlap the other calls; inactive means mostly above about 0.92. Some of the results follow.
Assay: chemical genetic growth profiling, strain panel (AID 1159580);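 further: tested at 20 µM; growth read once vehicle control cultures reached saturation at 30 °C; 1 = growth at the plate median or of vehicle wells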
Conditions: S. cerevisiae deletion strains, growth OD

Measured: normalized growth

COC(=O)C1=C(C)NC(C)=C(C(=O)OC)C1c1ccccc1[N+](=O)[O-]
0.891 (active) and 0.969 (inactive): locus YHR030C, strain SLT2, stronger effect = lower value
inactive: locus YAL040C, strain CLN3, stronger effect = lower value 0.993 | locus YBR021W, strain FUR4, stronger effect = lower value 0.996 | locus YBR171W, strain sec66, stronger effect = lower value 0.975 | locus YBR229C, strain ROT2, stronger effect = lower value 0.998 | locus YCL016C, strain dcc1, stronger effect = lower value 0.943 | locus YCL029C, strain bik1, stronger effect = lower value 0.97 | locus YCL061C, strain MRC1, stronger effect = lower value 0.933 | locus YCL069W, strain vba3, stronger effect = lower value 0.947 | locus YCR088W, strain abp1, stronger effect = lower value 0.955 | locus YDL005C, strain med2, stronger effect = lower value 0.974 | locus YDL040C, strain nat1, stronger effect = lower value 0.98 | locus YDL074C, strain BRE1, stronger effect = lower value 0.905 | locus YDL101C, strain DUN1, stronger effect = lower value 1.01 | locus YDL185W, strain tfp1, stronger effect = lower value 0.938 | locus YDR001C, strain nth1, stronger effect = lower value 0.975 | locus YDR101C, strain arx1, stronger effect = lower value 0.963 | locus YDR137W, strain rgp1, stronger effect = lower value 0.953 | locus YDR159W, strain sac3, stronger effect = lower value 0.918 | locus YDR195W, strain ref2 0.999 | locus YDR334W, strain swr1, stronger effect = lower value 0.904 | locus YDR335W, strain msn5, stronger effect = lower value 0.969 | locus YDR363W, strain ESC2, stronger effect = lower value 0.992 | locus YDR388W, stronger effect = lower value 0.933 | locus YEL037C, strain rad23, stronger effect = lower value 0.934 | locus YEL061C, strain CIN8 (second series), stronger effect = lower value 0.966 | locus YER002W, strain NOP16, stronger effect = lower value 1 | locus YER016W, strain bim1, stronger effect = lower value 0.944 | locus YER110C, stronger effect = lower value 1 | locus YER111C, strain swi4, stronger effect = lower value 0.94 | locus YER155C, strain BEM2 (second series), stronger effect = lower value 0.987 | locus YER155C, strain BEM2, stronger effect = lower value 1.01 | locus YGL078C, strain dbp3, stronger effect = lower value 0.978 | locus YGL167C, strain pmr1, stronger effect = lower value 0.916 | locus YGL227W, strain vid30, stronger effect = lower value 0.988 | locus YGL240W, strain doc1, stronger effect = lower value 0.96 | locus YGR078C, strain PAC10, stronger effect = lower value 0.991 | locus YGR252W, strain gcn5, stronger effect = lower value 0.997 | locus YHR079C, strain IRE1 (second series), stronger effect = lower value 0.957 | locus YHR079C, strain IRE1, stronger effect = lower value 0.956 | locus YHR094C, strain hxt1, stronger effect = lower value 0.974 | locus YHR142W, strain chs7, stronger effect = lower value 0.894 | locus YIL125W, strain kgd1, stronger effect = lower value 0.948 | locus YIR030C, strain dcg1, stronger effect = lower value 0.992 | locus YJL092W, strain hpr5, stronger effect = lower value 0.945 | locus YJL095W, strain BCK1 (second series), stronger effect = lower value 0.933 | locus YJL095W, strain BCK1, stronger effect = lower value 1 and 0.958 | locus YJL115W, strain asf1, stronger effect = lower value 0.969 | locus YJL129C, strain trk1, stronger effect = lower value 0.89 | locus YJL134W, strain LCB3, stronger effect = lower value 0.963 | locus YJL154C, strain vps35, stronger effect = lower value 0.962 | locus YJL168C, strain set2, stronger effect = lower value 0.952 | locus YJL187C, strain SWE1 (second series), stronger effect = lower value 0.99 | locus YJR066W, strain TOR1, stronger effect = lower value 0.924
active: locus YAL021C, strain ccr4, stronger effect = lower value 0.829 | locus YAL026C, strain drs2, stronger effect = lower value 0.812 | locus YAL030W, strain snc1, stronger effect = lower value 0.896 | locus YBL061C, strain skt5, stronger effect = lower value 0.9 | locus YBR009C, strain hhf1, stronger effect = lower value 0.863 | locus YBR023C, strain chs3, stronger effect = lower value 0.91 | locus YBR231C, strain swc5, stronger effect = lower value 0.836 | locus YBR279W, strain paf1, stronger effect = lower value 0.887 | locus YCL011C, strain gbp2, stronger effect = lower value 0.907 | locus YCL061C, strain MRC1 (second series), stronger effect = lower value 0.829 | locus YDL035C, strain GPR1, stronger effect = lower value 0.725 | locus YDL134C, strain PPH21, stronger effect = lower value 0.783 | locus YDL192W, strain arf1, stronger effect = lower value 0.85 | locus YDR069C, strain doa4, stronger effect = lower value 0.719 | locus YDR162C, strain NBP2, stronger effect = lower value 0.388 | locus YDR297W, strain sur2, stronger effect = lower value 0.854 | locus YDR318W, strain mcm21, stronger effect = lower value 0.827 | locus YDR392W, strain spt3, stronger effect = lower value 0.73 | locus YDR502C, strain sam2, stronger effect = lower value 0.876 | locus YEL003W, strain gim4, stronger effect = lower value 0.895 | locus YEL061C, strain CIN8, stronger effect = lower value 0.918 | locus YER015W, strain faa2, stronger effect = lower value 0.828 | locus YER167W, strain BCK2, stronger effect = lower value 0.894 | locus YFR010W, strain ubp6, stronger effect = lower value 0.864 | locus YGL086W, strain mad1, stronger effect = lower value 0.799 | locus YGL173C, strain kem1, stronger effect = lower value 0.729 | locus YGL248W, strain PDE1, stronger effect = lower value 0.787 | locus YGL253W, strain hxk2, stronger effect = lower value 0.878 | locus YGR135W, strain pre9, stronger effect = lower value 0.799 | locus YHR013C, strain ard1, stronger effect = lower value 0.83 | locus YHR027C, strain rpn1, stronger effect = lower value 0.734 | locus YHR129C, strain ARP1, stronger effect = lower value 0.903 | locus YHR200W, strain rpn10, stronger effect = lower value 0.88 | locus YIL066C, strain RNR3, stronger effect = lower value 0.609 | locus YIL073C, strain SPO22, stronger effect = lower value 0.319 | locus YJL164C, strain tpk1, stronger effect = lower value 0.743 | locus YJL166W, strain qcr8, stronger effect = lower value 0.825 | locus YJL187C, strain SWE1, stronger effect = lower value 0.901 | locus YJR043C, strain POL32, stronger effect = lower value 0.752 | locus YJR075W, strain HOC1, stronger effect = lower value 0.822 and 0.894
